The supplement of paper PMC7156485
± gives the standard deviation of the averaged measurements.

What was measured:
Settings in all cases: concentration: 10 µM; 24 h
HCC1569 [1] = assay: cell number relative to DMSO (% of DMSO); higher = more cells (less growth inhibition / toxicity)
Summary of the method: (§1)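 HCC1569 and TDF cells were seeded at 800 per well in 384-well plates in RPMI with 10% FBS and treated with compounds at 10 µM for 24 h at 37 °C, in triplicate. After fixation in 3.7% formaldehyde, cells were stained with a rabbit anti-H1.0 antibody, an AlexaFluor 647 secondary and DAPI, and six fields per well were imaged at ×10. H1.0 nuclear intensity or cell number is given as percent of the plate control, using the median of replicates, with HCC1569 values smoothed for positional effects.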

TDF [2] = assay: as above
Summary of the method: as §1

TDF [3] = assay: H1.0 immunofluorescence intensity relative to DMSO (% of DMSO); higher = stronger H1.0 induction, active = 120 or more
Summary of the method: as §1

HCC1569 [4] = assay: H1.0 immunofluorescence intensity relative to DMSO (% of DMSO); higher = stronger H1.0 induction, active = 140 or more
Summary of the method: as §1
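For H1.0 immunofluorescence intensity relative to DMSO in this document: TDF is a line of transformed human dermal fibroblasts of mesenchymal origin.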
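For cell number relative to DMSO in this document: TDF denotes transformed human dermal fibroblasts of mesenchymal origin.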

| Structure (SMILES) | cell number (HCC1569 [1]) | cell number (TDF [2]) | H1.0 immunofluorescence intensity (TDF [3]) | H1.0 immunofluorescence intensity (HCC1569 [4]) |
| --- | --- | --- | --- | --- |
| CC(=O)Nc1nc(C)c(S(=O)(=O)Nc2ccc(C(O)(C(F)(F)F)C(F)(F)F)cc2)s1 | 97.5 | 109 | 85.1 (inactive) | 111 (inactive) |
| CC(C)Cn1cnc2c(N)nc3ccccc3c21 [Imiquimod] | 102 | 93.4 | 95.3 (inactive) | 108 (inactive) |
| CCCCCCCCCCCCCCCC(=O)NCC(COP(=O)([O-])OCC[N+](C)(C)C)OC (racemic) [rac-2-Methoxy-3-hexadecanamido-1-propylphosphocholine] | 75.4 | 65 | 185 (active) | 142 (active) |
| CCOC(=O)C12CC1C(=NO)c1ccccc1O2 (stereo unspecified) | 100 | 105 | 93.9 (inactive) | 97.2 (inactive) |
| C[C@@H]1CCN(C(=O)CC#N)C[C@@H]1N(C)c1ncnc2[nH]ccc12 | 103 | 109 | 79 (inactive) | 96.3 (inactive) |
| CCN1CCCC1CNC(=O)c1c(OC)ccc(I)c1O (stereo unspecified) | 106 | 91 | 96.7 (inactive) | 88.1 (inactive) |
| Cl.Clc1ccc2nsnc2c1NC1=NCCN1 [Tizanidine.HCl] | 118 | 116 | 104 (inactive) | 83.4 (inactive) |
| CNCCC=C1c2ccccc2CCc2ccccc21.Cl [Nortriptyline hydrochloride] | 88.9 | 93.9 | 109 (inactive) | 117 (inactive) |
| NC(=O)c1cnccn1 [Pyrazinecarboxamide] | 102 | 106 | 94.2 (inactive) | 110 (inactive) |
| CON=C(C(=O)NC1C(=O)N2C(C(=O)O)=C(COC(C)=O)CSC12)c1csc(N)n1 (stereo unspecified) [Cefotaxime Acid] | 107 | 99.1 | 96.3 (inactive) | 103 (inactive) |
| CNCCC(Oc1ccccc1C)c1ccccc1 (stereo unspecified) [Tomoxetine] | 101 | 112 | 103 (inactive) | 102 (inactive) |
| CC1CCN(CCC2CCCN2S(=O)(=O)c2cccc(O)c2)CC1.Cl (stereo unspecified) | 102 | 109 | 92.1 (inactive) | 107 (inactive) |
| CC(C)OC(=O)CCCC=CCC1C(O)CC(O)C1CCC(O)CCc1ccccc1 (stereo unspecified) [Latanoprost] | 103 | 108 | 86.7 (inactive) | 105 (inactive) |
| CNCCC(Oc1ccc(C(F)(F)F)cc1)c1ccccc1.Cl (stereo not drawn) [R-(-)-Fluoxetine hydrochloride] | 92 | 105 | 110 (inactive) | 117 (inactive) |
| CN1CCC(=C2c3ccccc3C=Cc3ccccc32)CC1 [Cyproheptadine] | 100 | 83.7 | 98.2 (inactive) | 108 (inactive) |
| CCC1C(=O)N(C)c2cnc(Nc3ccc(C(=O)NC4CCN(C)CC4)cc3OC)nc2N1C1CCCC1 (stereo unspecified) | 27.1 | 32.4 | 157 (active) | 136 (inactive) |
| CCCCCC=CC=CC(O)CCCCCCCC(=O)O (racemic) | 103 | 96.8 | 103 (inactive) | 97 (inactive) |
| O=C1CCc2ccc(OCCCCN3CCN(c4cccc(Cl)c4Cl)CC3)cc2N1 [Aripiprazole] | 95.5 | 97 | 96.2 (inactive) | 126 (inactive) |
| c1ccc(C(OC2CCN(CCCc3nn[nH]n3)CC2)c2ccccc2)cc1 [4-(benzhydryloxy)-1-[3-(1H-tetraazol-5-yl)propyl]piperidine] | 104 | 102 | 92.8 (inactive) | 107 (inactive) |
| CC(=O)OC1CCC2(C)C(C1)C(OC(C)=O)CC1C2CC2C3CN4CC(C)CCC4C(C)C3CCC21O (stereo unspecified) [Diacetylkorseveriline] | 101 | 109 | 96.2 (inactive) | 95.1 (inactive) |
| O=C([O-])c1cc2cc(Cc3cccnc3)ccc2o1.[Na+] [Furegrelate sodium] | 102 | 102 | 88.5 (inactive) | 93.7 (inactive) |
| C#CCn1c(=O)c2c(ncn2C)n(C)c1=O [3,7-Dimethyl-I-propargylxanthine] | 99.5 | 97.1 | 91.6 (inactive) | 93.4 (inactive) |
| O=C(CCc1ccc(O)cc1)c1c(O)cc(O)cc1O [Phloretin] | 97.73 ± 0.41 | 98.5 ± 17 | 96.1 (inactive) | 107 (inactive) |
| CS(=O)(=O)CCNCc1ccc(-c2ccc3ncnc(Nc4ccc(OCc5cccc(F)c5)c(Cl)c4)c3c2)o1 [Lapatinib] | 59.8 | 57.6 | 124 (active) | 151 (active) |
